Assay results taken from the supplement of paper PMC12350171.
Where a name gives a salt, the structure may show the parent alone. Unmarked numbers belong to inactive results.

Assays:
Conditions in all cases: 20 µM
[1] = system: Salmonella enterica typhimurium; assay: growth AUC normalised to DMSO control (fraction of control); higher = less growth inhibition, active = hit call of the paper
How it was run: (§1)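 Pathogens were passaged twice under anaerobic conditions, then inoculated into pre-reduced mGAM plates at a starting OD578 of 0.01, with compound at 20 μM and 1% DMSO, and sealed with breathable membranes. For Haemophilus parainfluenzae, the medium was supplemented with hemin and NAD. OD578 was read every hour for 24 h in three biological replicates. Growth-curve AUC was calculated by the trapezoidal rule up to the exponential-to-stationary transition and normalised to DMSO controls on the same plate.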

Shigella flexneri = assay: as above
How it was run: as §1

Vibrio cholerae = assay: as above
How it was run: as §1

[2] = system: Yersinia pseudotuberculosis; assay: as above
How it was run: as §1

P. vulgatus RND KO = assay: growth AUC normalised to DMSO control (median) (fraction of control); higher = less growth inhibition, active = hit call of the paper
How it was run: (§2)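 Area under the growth curve, calculated by the trapezoidal rule up to entry into stationary phase, was normalised to vehicle wells on the same plate. Strains had been passaged twice overnight without oxygen and then grown in mGAM in 96-well plates from OD578 0.01, each with an approved-drug library compound at 20 μM in 1% DMSO. OD578 was read hourly over 24 h in an anaerobic incubator, and the median of three biological replicates is given.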

P. vulgatus WT = assay: as above
How it was run: as §2

[3] = system: S. enterica typhimurium WT; assay: as above
How it was run: as §2

[4] = system: S. enterica typhimurium tolC KO; assay: as above
How it was run: as §2
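Throughout, for growth AUC normalised to DMSO control (median): active when median AUC fell below 0.1.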

SMILES	growth AUC normalised to DMSO control [1]	growth AUC normalised to DMSO control (Shigella flexneri)	growth AUC normalised to DMSO control (Vibrio cholerae)	growth AUC normalised to DMSO control [2]	growth AUC normalised to DMSO control (P. vulgatus RND KO)	growth AUC normalised to DMSO control (P. vulgatus WT)	growth AUC normalised to DMSO control [3]	growth AUC normalised to DMSO control [4]
N=C(N)NCCN1CCCCCCC1 [Guanethidine sulfate]	1.01	0.988	1.04	1.03	1.02	1.01	1.01	1.01
CCN(CC)CC#CCOC(=O)C(O)(c1ccccc1)C1CCCCC1 (configuration not stated) [Oxybutynin chloride]	0.977	0.944	0.935	0.981	0.976	0.986	0.999	0.946
Clc1ccc(CSC(Cn2ccnc2)c2ccc(Cl)cc2Cl)cc1 (configuration not stated) [Sulconazole nitrate]	1.04	1.06	1.05	1.02	1.06	1.08	0.997	0.911
CCCCC1(COC(=O)CCC(=O)O)C(=O)N(c2ccccc2)N(c2ccccc2)C1=O [Suxibuzone]	1	1	0.993	1.01	1.02	1.03	1.01	0.985
CC[C@H]1OC(=O)[C@H](C)[C@@H](O[C@H]2C[C@@](C)(OC)[C@@H](O)[C@H](C)O2)[C@H](C)[C@@H](O[C@@H]2O[C@H](C)C[C@H](N(C)C)[C@H]2O)[C@](C)(O)C[C@@H](C)CN(C)[C@H](C)[C@@H](O)[C@]1(C)O [Azithromycin]	0.0316 (active)	0.0334 (active)	0.0396 (active)	0.0337 (active)	0.0189 (active)	0.0116 (active)	0.0218 (active)	0.00733 (active)
CC(C)(C(=O)O)c1ccc(C(O)CCCN2CCC(C(O)(c3ccccc3)c3ccccc3)CC2)cc1 (configuration not stated) [Fexofenadine hydrochloride]	1.02	1.02	1.04	0.99	1.01	1.01	1.01	1
CCCCCCCCCCCCCCCC[N+](C)(C)CCN(Cc1ccc(OC)cc1)c1ncccn1 [Thonzonium bromide]	0.999	0.979	0.944	1.01	0.878	0.883	1	1
Cc1nccn1CC1CCc2c(c3ccccc3n2C)C1=O (configuration not stated) [Ondansetron hydrochloride]	1.01	1.04	1.01	1	1.01	1.04	1	0.984
Nc1cc(-c2ccncc2)c[nH]c1=O [Amrinone]	1.01	1.06	1.07	1	1.05	1.06	1	1.02
CN1CCc2c(c3ccccc3n2Cc2ccccc2)C1 [Mebhydroline 1,5-naphtalenedisulfonate]	0.985	0.96	0.922	0.702	0.948	0.971	0.979	0.977
CC1Cc2ccccc2N1NC(=O)c1ccc(Cl)c(S(N)(=O)=O)c1 (configuration not stated) [Indapamide]	1	0.985	1.01	0.992	0.999	1.02	1	0.988
CC(=O)Nc1c(I)c(C(=O)N[C@H]2C(O)O[C@H](CO)[C@@H](O)[C@@H]2O)c(I)c(N(C)C(C)=O)c1I (some centres not stated) [Metrizamide]	1.01	0.985	0.988	1.01	1	1.01	1.02	1.01
C[C@H]1O[C@H](O[C@H]2[C@H](O)[C@@H](O)[C@@H](O[C@@H]([C@H](O)[C@@H](O)C=O)[C@H](O)CO)O[C@@H]2CO)[C@H](O)[C@@H](O)[C@@H]1N[C@H]1C=C(CO)[C@@H](O)[C@H](O)[C@H]1O [Acarbose]	1.04	0.995	0.999	1.01	1.01	0.884	1.03	1
CC(C)(O)c1ccccc1CC[C@@H](SCC1(CC(=O)O)CC1)c1cccc(/C=C/c2ccc3ccc(Cl)cc3n2)c1 [Montelukast]	1.02	1.04	1.05	1.01	0.911	0.875	1	1
COCCCC/C(=N\OCCN)c1ccc(C(F)(F)F)cc1 [Fluvoxamine maleate]	0.992	0.974	0.943	0.993	0.968	0.963	0.991	0.957
CN(C)CCC=C1c2ccccc2CCc2ccccc21 [Amitryptiline hydrochloride]	0.997	0.999	0.905	1.01	0.993	0.959	0.998	0.97
CN1CCN(C2=Nc3cc(Cl)ccc3Nc3ccccc32)CC1 [Clozapine]	1.02	1.05	0.969	1	1.01	1.02	1	0.977
Clc1ccccc1CN1CCc2sccc2C1 [Ticlopidine hydrochloride]	0.975	0.988	0.947	1.01	0.986	0.997	0.967	0.973
C[C@@H](O[C@H]1OCCN(Cc2n[nH]c(=O)[nH]2)[C@H]1c1ccc(F)cc1)c1cc(C(F)(F)F)cc(C(F)(F)F)c1 [Aprepitant]	0.993	0.978	0.985	0.976	0.0129 (active)	0.0137 (active)	0.994	0.997
OCc1cc(C(O)CNCCCCCCOCCCCc2ccccc2)ccc1O (configuration not stated) [Salmeterol]	0.997	0.995	1	0.959	0.977	0.962	0.995	0.946
Oc1c(Cl)cc(Cl)c(Cl)c1Cc1c(O)c(Cl)cc(Cl)c1Cl [Hexachlorophene]	0.941	1.04	0.0587 (active)	0.411 (active)	0.00764 (active)	0.00869 (active)	0.972	0.00738 (active)
OCCN1CCN(CCCN2c3ccccc3Sc3ccc(C(F)(F)F)cc32)CC1 [Fluphenazine dihydrochloride]	1.01	0.97	1.01	1.01	1	1	0.993	0.918
O=C(Nc1cccc2c(=O)cc(-c3nnn[nH]3)oc12)c1ccc(OCCCCc2ccccc2)cc1 [Pranlukast]	1.01	0.991	1	0.95	0.968	0.957	1.01	0.987
C/C(=C(\CCOP(=O)(O)O)SC(=O)c1ccccc1)N(C=O)Cc1cnc(C)nc1N [Benfotiamine]	0.997	0.982	0.996	0.988	1.02	1.03	1.01	0.999
CCC(NC(C)C)C(O)c1ccc(O)c(O)c1 (configuration not stated) [Isoetharine mesylate salt]	0.999	1	0.995	1	0.994	1.01	0.999	0.994
NC[C@H]1O[C@H](O[C@H]2[C@H](O)[C@@H](O[C@H]3O[C@H](CO)[C@@H](O)[C@H](N)[C@H]3O)[C@H](N)C[C@@H]2N)[C@H](N)C[C@@H]1O [Tobramycin]	0.888 (active)	0.794 (active)	0.97	0.107 (active)	1.03	1.05	0.969	0.995
CC(C)(C)NC[C@H](O)c1ccc(O)c(CO)c1 [Levalbuterol hydrochloride]	0.95	1.01	1.01	0.992	0.962	0.992	1.01	0.997
CC(C)(C)NC[C@@H](O)COc1cccc2c1CCCC2=O [(+) Levobunolol hydrochloride]	0.982	0.943	0.978	0.987	0.999	0.975	0.993	0.993
CC(=O)SCC(Cc1ccccc1)C(=O)NCC(=O)OCc1ccccc1 (configuration not stated) [Racecadotril]	1	1	1	1.01	1.06	1.05	1	0.963
